Screening data (PubChem)
SW480 rereplic: inducers of DNA re-replication in SW480 colon cancer cells. AID 624297. 340,000 compounds, 1.8% hits. Potency, µM (titrated, usually from 46.1 µM), for the others: at the top dose re-replication activation, hits mostly activators. SW480 DNA re-replication, Hoechst DNA content imaging, 48 h; also: % of control where 0% means no effect; nearly all actives have a fitted effect of over 55% in size
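Readout is total intensity of Hoechst-stained nuclei, excited at 405 nm and collected at 500-530 nm. Compound treatment lasted 48 hr at 37 C in 5% CO2 before staining.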
PINK1 modulator: changes PINK1 expression; PINK1 immunofluorescence, high-content cytometry, 24 h; Potency, µM (highest dose often 76.6 µM), without a hit: top-dose activation (PINK1 increase), actives largely listed as activators; 410,000 compounds, 0.2% hits; AID 624263; active = well fitted activation curve with a large enough effect; inconclusive = small, poorly fitted or top-dose-only effect; cell line not stated here; also: % of control where 0% means no effect; nearly all actives have a fitted effect of over 65% in size
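PINK1 protein, normally rapidly degraded, was detected by immunofluorescence after 24 hour compound treatment of a stable cell line. Titration data (5 concentrations) came from laser-scanning cytometry, with CCCP-treated wells as controls.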
KB-V1 cytotox: kills drug-selected multidrug resistant KB-V1 cells; KB-V1 MDR cells viability, CellTiter-Glo, 72 h; Potency, µM (series often up to 46.1 µM), usual class: cytotoxic; 400,000 compounds, 3.4% hits; AID 1347076; also: % is scaled to controls: 0 for no effect and ±100 for the full control effect; nearly all actives have a fitted effect of over 60% in size
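In this primary screen, KB-V1 cells overexpressing P-gp are incubated with library compounds (lowest to highest concentration) for 72 h at 37 degrees C before a luminescent ATP viability read.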
KB-3-1 tox: KB-3-1 parental cell cytotoxicity | KB-3-1 viability, CellTiter-Glo ATP luminescence, 72 h | Potency, µM (highest dose often 46.1 µM), most hits filed as cytotoxic | 400,000 compounds, 1.4% hits | AID 1347075; also: % is scaled to controls: 0 for no effect and ±100 for the full control effect; nearly all actives have a fitted effect of over 60% in size
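Cytotoxicity measured as CellTiter-Glo luminescence after 72 h at 37 C. Compound titrations were pinned onto drug-naive KB-3-1 parental adenocarcinoma cells grown in DMEM with 10% FBS, and normalized data fitted to concentration-response curves.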
MCF10A rereplic: inducers of DNA re-replication in MCF 10A breast cells; Potency, µM (highest dose often 46.1 µM), for the others: at the top dose activity, positive = re-replication, actives largely listed as activators; 350,000 compounds, 2.9% hits; MCF 10A DNA re-replication, Hoechst nuclear intensity, 48 h; also: % of control where 0% means no effect; nearly all actives have a fitted effect of over 50% in size
TSG101-PTAP inh: blocks PTAP/TSG101 interaction to inhibit HIV-1 budding | Q99816 | Fluorescence polarization, FITC-PTAP peptide / Tsg101 binding | Potency, µM (top dose mostly 115 µM), for inactives: top-dose activity change, negative = inhibition, usual class: inhibitors | 340,000 tested, under 10 active | AID 493005; active = well fitted inhibition curve with a large enough effect in the main read-out, with a control signal flat, not every such curve was filed as active; inconclusive = small, poorly fitted or top-dose-only effect, or effect the other way, or a change in a side signal; inactive = no such curve, though single readings can be large or run the other way; also: % of control where 0% means no effect
Target sequence (Q99816 whole entry, looked up): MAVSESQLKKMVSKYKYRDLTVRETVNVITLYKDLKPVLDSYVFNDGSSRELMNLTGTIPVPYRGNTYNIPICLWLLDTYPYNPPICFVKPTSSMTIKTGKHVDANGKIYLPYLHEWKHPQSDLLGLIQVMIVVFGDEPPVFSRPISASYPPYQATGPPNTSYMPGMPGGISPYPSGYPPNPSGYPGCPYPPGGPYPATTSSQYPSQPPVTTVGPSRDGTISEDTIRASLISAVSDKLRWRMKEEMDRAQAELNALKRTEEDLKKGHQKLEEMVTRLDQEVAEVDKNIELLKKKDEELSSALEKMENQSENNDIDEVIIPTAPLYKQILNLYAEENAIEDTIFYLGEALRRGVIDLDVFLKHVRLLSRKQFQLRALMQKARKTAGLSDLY
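Compounds were pin-transferred onto Tsg101 binding domain (10 uM final) in HEPES pH 7.5 buffer, then FITC-PTAP peptide was added at 50 nM final. After 20 min at RT, polarization reported peptide displacement across a qHTS concentration series.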
* hit, by the source's call; i = inactive; ? = inconclusive; . = no result shown; ! = repeats disagree; [ ] = dose if it differs, or a comment. Hits are enriched below; roughly 6.8% of the tested compounds scored in any of these assays. Unless noted, calls follow the shape of the dose curve; as a rule, active = well fitted curve in the direction sought with a large enough effect; inconclusive = small, poorly fitted or top-dose-only effect, or another doubt; inactive = no such curve, though single readings can be large; an effect the other way counts as inactive or inconclusive. Potency is read from the fitted curve at half-maximal effect.

SMILES	SW480 rereplic	PINK1 modulator	KB-V1 cytotox	KB-3-1 tox	MCF10A rereplic	TSG101-PTAP inh
Cc1nn(C(C)C(=O)Nc2ccccc2C(F)(F)F)c(=O)c2c1sc1ccccc12 (stereo unspecified)	.	0%	i	i	.	.
CCc1ccc(/C=C/c2c([N+](=O)[O-])c(=O)n(C)c(=O)n2C)cc1	?	-1%	i	i	13µM*	-5%
CCOC(=O)c1ccc(CSC(=N)N)o1	21µM*	6%	i	?	?	-7%
O=C(Nc1ccc(Cl)c(Cl)c1)c1ccc(Cn2cc(Cl)cn2)cc1	5%	?	i	?	?	1%
CCC(=O)Oc1ccc2c(C)c(Cl)c(=O)oc2c1	?	1%	i	i	1%	-6%
CCOC(=O)c1[nH]c(C)c(C(=O)Nc2ccc(C)c(C)c2)c1C	?	5%	?	?	22%	1%
Cc1cc(C)nc(N2CCCC(C(=O)NCCc3ccc(F)cc3)C2)n1 (stereo unspecified)	-1%	-3%[38.3 µM]	18µM*	i	3%	-8%
C=CCc1c(C)nc(SC)nc1Nc1ccc(C(C)=O)cc1	-5%	1%	12µM*	i	12%	-6%
COc1cccc(CNC(=O)CN2C(=O)N(c3ccc(C)cc3C)S(=O)(=O)c3ccccc32)c1OC	.	-1%	i	i	.	.
O=C(CCS(=O)(=O)Cc1ccccc1F)N1CCc2ccccc2C1	3%	-1%	i	i	?	-5%
O=C(CS(=O)c1ccc(C(F)(F)F)cc1[N+](=O)[O-])Oc1ccccc1 (stereo unspecified)	?	-3%	?	?	7.3µM*	0%
CN(C)CC/C=C1/c2ccccc2Sc2c(O)cc(Cl)cc21	?	2%	15µM*	?	27%	-6%
Cc1nc(-c2ccccc2)nc2[nH]ccc(=O)c12	-5%	-2%	9.2µM*	?	4%	-3%
Cc1cc2nc(-c3cccc(NC(=O)COc4ccc(Cl)c(C)c4)c3)oc2cc1C	.	0%	?	i	.	.
CCN(C(C)=O)c1nc(CSc2nnc(NC(C)C)s2)cs1	-1%	-4%	23µM*	i	3%	-5%
COc1ccc(CNn2c(-c3cccs3)nc3ccccc3c2=O)cc1OC	?	-1%	23µM*	i	?	1%
COc1ccccc1C(=O)Nc1nc2ccccc2[nH]1	5%	0%	4.1µM*	2.3µM*	-3%	4%
CCOc1ccc(NC(=O)CSc2n[nH]c(N)n2)c([N+](=O)[O-])c1	12%	0%	i	i	3%	-1%
CCOC(=O)C(c1ccccc1)C(Nc1ccccc1)c1ccccn1 (stereo unspecified)	-13%	10%	?	i	-3%	0%
CCCc1nc2oc3c(NCCN(C)C)ncnc3c2c2c1CCCC2	?	0%	i	?	?	-12%
COc1ccc(C2=Nn3c(nnc3-c3ccccn3)SC2)cc1	?	9%	15µM*	?	11%	0%
Cc1ccc(/C=C/C(=O)Nc2ccc([N+](=O)[O-])cc2)o1	-9%	?	i	i	-3%	-10%
C=CS(=O)(=O)c1ccc(Oc2ccc(S(=O)(=O)C=C)cc2)cc1	?	5%	?	?	3.3µM*	4%
CCOc1ccc(C(=O)N2CCC(c3nc4ccccc4o3)CC2)cc1	.	0%	.	.	.	.
Cc1nc2cnc(N3CCNCC3)nc2n(-c2ccccc2)c1=O	.	-1%	.	.	.	.
SMILES	SW480 rereplic	PINK1 modulator	KB-V1 cytotox	KB-3-1 tox	MCF10A rereplic	TSG101-PTAP inh
CCOc1ccc(/C=C/c2nc(C#N)c(N3CCCCC3)o2)cc1	.	7%	.	.	.	.
CC(C)c1ccc(NC(=O)c2cn(C3CCCC3)c(=O)c3c2c2ccccc2n3C)cc1	.	0%	i	i	.	.
CCN(C(=O)c1ccc2c(c1)N(Cc1cccc(Cl)c1)C(=O)c1ccccc1S2=O)c1ccccc1 (stereo unspecified)	.	2%	i	?	.	.
C=CCN(CC=C)C(=O)Nc1cc(Cl)ccc1OC	-2%	-4%[38.3 µM]	15µM*	i	-3%	-6%
OCC1CCCCN1C(=S)Nc1ccc(Cl)cc1Cl (stereo unspecified)	?	3%	i	i	0.82µM*	-10%
CC(=O)OCC(=O)C1CCC2C3CCC4=CC(=O)C=CC4(C)C3CCC12C (stereo unspecified)	-1%	-3%	16µM*	i	2%	0%
COc1ccc(C(C(=O)Nc2ccc(C(C)C)cc2)N(C)C(=O)Cc2cccs2)cc1 (stereo unspecified)	.	3%	i	i	.	.
Cc1ccc(C(=O)Nc2ccc(N3CCN(C(=O)c4ccco4)CC3)cc2)cc1	1%	-1%	i	i	-3%	-1%
COc1cccc(-c2csc(-c3c(N)c(C(=O)c4ccccc4)n4ccccc34)n2)c1	.	3%	i	i	.	.
CCOC(=O)Cc1ccc(Nc2nc3cc(-c4sccc4C)sc3c(=O)n2C)cc1	.	4%	15µM*	10µM*	.	.
CCN1C(=O)CC(c2ccccc2)N(C2CCCC2)c2nc(Nc3ccc(C(=O)NC4CCN(C)CC4)cc3OC)ncc21 (stereo unspecified)	12%	-1%	?	18µM*	?	-2%
CCOC(=O)c1c(C)c(C(=O)NCc2ccc3c(c2)OCO3)c(C)n1CC	-2%	11%	i	i	-3%	3%
CN=C1S/C(=C\c2ccc(SC)cc2)C(=O)N1C	5%	1%	i	i	2%	-7%
Cc1ccc(CSc2nc3c(c(N(C)C)n2)CCCC3)cc1	15µM*	6%	?	?	13µM*	-2%
COC(=O)c1scc(C)c1NC(=O)c1ccc(Cl)cc1	-1%	4%	i	i	-7%	-10%
S=C(NCc1cccs1)Nc1ccccc1Cl	-1%	1%	26µM*	i	6%	1%
Cc1nc(C)c2c(=O)cc(-c3ccccc3)[nH]c2n1	8.9µM*	?	3.2µM*	7.1µM*	7.9µM*	-2%
Cc1ccccc1-n1ncc2c(SCC(=O)NC3CCCC3)ncnc21	-9%	0%	?	i	1%	0%
Cc1nn2c(=O)cc(COC(=O)c3ccccc3NC(=O)c3ccccc3C)nc2s1	.	0%	.	.	.	.
O=C(CSc1ncccc1-c1nc2ccccc2[nH]1)N1CCCCC1	-2%	2%[38.3 µM]	5.2µM*	i	2%	-4%
Cc1n[nH]c(=S)n1/N=C/c1ccc(OCc2ccc(Cl)cc2Cl)cc1	-8%	7%	i	i	1%	-3%
COc1ccc(C2C=C(c3ccccc3)Nc3nnnn32)cc1 (stereo unspecified)	14%	-2%[38.3 µM]	i	i	4%	-7%
COc1ccc(Nc2nc3c(S(=O)(=O)c4ccc(Br)cc4)nnn3c3ccsc23)c(OC)c1	.	2%	i	i	.	.
